Measurements reported in PubChem BioAssay AID1159580 (chemical genetic matrix, 2015).
Where “and” joins values, the source holds several entries; their conditions need not be identical. Equal values may be shown once. The campaign covered roughly 5,500 compounds. About 2,000 (36%) were called active. Not shown: some 18% with an inconclusive outcome. No stated cut-off is given here; in the data, active means normalized growth mostly below about 0.91 (no sharp cut-off); inconclusive means no clear call, values can overlap the other calls; inactive means mostly above about 0.92. The list shows a part of the results.

Assay: chemical genetic growth profiling, strain panel (AID 1159580);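 further: tested at 20 µM; growth read once vehicle control cultures reached saturation at 30 °C; 1 = growth at the plate median or of vehicle wells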
Details: S. cerevisiae deletion strains, growth OD

Measured: normalized growth

COC1(C)CCC2OC2(C)CCC2C1CC2(C)C (centres undefined)
inactive: locus YAL013W, strain DEP1, stronger effect = lower value 1 | locus YAL021C, strain ccr4, stronger effect = lower value 1 | locus YAL026C, strain drs2, stronger effect = lower value 1.03 | locus YAL030W, strain snc1, stronger effect = lower value 1.01 | locus YBL061C, strain skt5, stronger effect = lower value 1.01 | locus YBR009C, strain hhf1, stronger effect = lower value 0.991 | locus YBR021W, strain FUR4, stronger effect = lower value 1.02 | locus YBR023C, strain chs3, stronger effect = lower value 1 | locus YBR171W, strain sec66, stronger effect = lower value 1.02 | locus YBR229C, strain ROT2, stronger effect = lower value 1.01 | locus YBR231C, strain swc5, stronger effect = lower value 1.02 | locus YBR279W, strain paf1, stronger effect = lower value 0.998 | locus YCL011C, strain gbp2, stronger effect = lower value 1.01 | locus YCL016C, strain dcc1, stronger effect = lower value 1 | locus YCL029C, strain bik1, stronger effect = lower value 0.998 | locus YCL061C, strain MRC1, stronger effect = lower value 1 | locus YCL069W, strain vba3, stronger effect = lower value 1.02 | locus YCR088W, strain abp1, stronger effect = lower value 1.01 | locus YDL005C, strain med2, stronger effect = lower value 1.01 | locus YDL035C, strain GPR1, stronger effect = lower value 1.01 | locus YDL040C, strain nat1, stronger effect = lower value 1.01 | locus YDL074C, strain BRE1, stronger effect = lower value 1.01 | locus YDL101C, strain DUN1, stronger effect = lower value 1.02 | locus YDL134C, strain PPH21, stronger effect = lower value 1.04 | locus YDL185W, strain tfp1, stronger effect = lower value 1.01 | locus YDL192W, strain arf1, stronger effect = lower value 0.99 | locus YDR001C, strain nth1, stronger effect = lower value 1.01 | locus YDR069C, strain doa4, stronger effect = lower value 1.01 | locus YDR101C, strain arx1, stronger effect = lower value 0.993 | locus YDR137W, strain rgp1, stronger effect = lower value 1 | locus YDR150W, strain NUM1, stronger effect = lower value 0.98 | locus YDR159W, strain sac3, stronger effect = lower value 0.997 | locus YDR162C, strain NBP2, stronger effect = lower value 0.995 | locus YDR195W, strain ref2 1.02 | locus YDR297W, strain sur2, stronger effect = lower value 0.997 | locus YDR318W, strain mcm21, stronger effect = lower value 1.01 | locus YDR334W, strain swr1, stronger effect = lower value 1.02 | locus YDR335W, strain msn5, stronger effect = lower value 1.02 | locus YDR388W, stronger effect = lower value 1.01 | locus YDR392W, strain spt3, stronger effect = lower value 0.818 | locus YDR502C, strain sam2, stronger effect = lower value 1.04 | locus YEL003W, strain gim4, stronger effect = lower value 1.01 | locus YEL037C, strain rad23, stronger effect = lower value 1.01 | locus YEL061C, strain CIN8 (second series), stronger effect = lower value 1.02 | locus YER015W, strain faa2, stronger effect = lower value 1 | locus YER016W, strain bim1, stronger effect = lower value 1.01 | locus YER110C, stronger effect = lower value 1.02 | locus YER111C, strain swi4, stronger effect = lower value 1 | locus YER155C, strain BEM2 (second series), stronger effect = lower value 0.995 | locus YER155C, strain BEM2, stronger effect = lower value 0.996 | locus YER167W, strain BCK2, stronger effect = lower value 0.997 | locus YFR010W, strain ubp6, stronger effect = lower value 1.03 | locus YGL078C, strain dbp3, stronger effect = lower value 1.05 | locus YGL086W, strain mad1, stronger effect = lower value 1 | locus YGL167C, strain pmr1, stronger effect = lower value 1.01 | locus YGL173C, strain kem1, stronger effect = lower value 1.01 | locus YGL227W, strain vid30, stronger effect = lower value 1.01 | locus YGL240W, strain doc1, stronger effect = lower value 1 | locus YGL248W, strain PDE1, stronger effect = lower value 1.05 | locus YGL253W, strain hxk2, stronger effect = lower value 1.01 | locus YGR078C, strain PAC10, stronger effect = lower value 1.05 | locus YGR135W, strain pre9, stronger effect = lower value 1.06 | locus YGR252W, strain gcn5, stronger effect = lower value 1.03 | locus YHR013C, strain ard1, stronger effect = lower value 1.03 | locus YHR027C, strain rpn1, stronger effect = lower value 1.02 | locus YHR030C, strain SLT2, stronger effect = lower value 1.01 | locus YHR079C, strain IRE1 (second series), stronger effect = lower value 1 | locus YHR079C, strain IRE1, stronger effect = lower value 1.04 | locus YHR094C, strain hxt1, stronger effect = lower value 1.01 | locus YHR129C, strain ARP1, stronger effect = lower value 1.01 | locus YHR142W, strain chs7, stronger effect = lower value 1.03 | locus YHR200W, strain rpn10, stronger effect = lower value 1.02 | locus YIL066C, strain RNR3, stronger effect = lower value 1 | locus YIL073C, strain SPO22, stronger effect = lower value 1.06 | locus YIL125W, strain kgd1, stronger effect = lower value 0.981 | locus YIR030C, strain dcg1, stronger effect = lower value 0.999 | locus YJL092W, strain hpr5, stronger effect = lower value 1.01 | locus YJL095W, strain BCK1 (second series), stronger effect = lower value 1.01 | locus YJL095W, strain BCK1, stronger effect = lower value 1.11 and 1.04 | locus YJL115W, strain asf1, stronger effect = lower value 1.01 | locus YJL129C, strain trk1, stronger effect = lower value 1.01 | locus YJL134W, strain LCB3, stronger effect = lower value 1.01 | locus YJL154C, strain vps35, stronger effect = lower value 1.02 | locus YJL164C, strain tpk1, stronger effect = lower value 1.01 | locus YJL166W, strain qcr8, stronger effect = lower value 1.02 | locus YJL168C, strain set2, stronger effect = lower value 0.988 | locus YJL187C, strain SWE1 (second series), stronger effect = lower value 1.05 | locus YJL187C, strain SWE1, stronger effect = lower value 1 | locus YJR043C, strain POL32, stronger effect = lower value 0.99 | locus YJR066W, strain TOR1, stronger effect = lower value 0.962 | locus YKL009W, strain mrt4, stronger effect = lower value 1.04 | locus YKL068W, stronger effect = lower value 1 | locus YKL085W, strain MDH1 (second series), stronger effect = lower value 1 | locus YKL085W, strain MDH1, stronger effect = lower value 1 | locus YKL160W, strain elf1, stronger effect = lower value 1 | locus YKL190W, strain CNB1, stronger effect = lower value 1 | locus YKR001C, strain vps1, stronger effect = lower value 1.02 | locus YKR026C, strain gcn3, stronger effect = lower value 1.01 | locus YKR091W, strain srl3, stronger effect = lower value 1.01 | locus YLL001W, strain dnm1, stronger effect = lower value 0.989 | locus YLL026W, stronger effect = lower value 0.991 | locus YLL041C, strain sdh2, stronger effect = lower value 1.02 | locus YLR027C, strain aat2, stronger effect = lower value 0.993 | locus YLR039C, strain RIC1, stronger effect = lower value 1.06 | locus YLR058C, strain SHM2, stronger effect = lower value 1.03 | locus YLR102C, strain apc9, stronger effect = lower value 0.997 | locus YLR113W, strain HOG1, stronger effect = lower value 1.03 | locus YLR221C, strain rsa3, stronger effect = lower value 1.01 | locus YLR258W, strain gsy2, stronger effect = lower value 1.01 | locus YLR262C, strain YPT6 (second series), stronger effect = lower value 0.979 | locus YLR262C, strain YPT6, stronger effect = lower value 1.07 | locus YLR268W, strain sec22, stronger effect = lower value 0.983 | locus YLR320W, strain mms22, stronger effect = lower value 1 | locus YLR342W, strain FKS1, stronger effect = lower value 1 | locus YLR357W, strain rsc2, stronger effect = lower value 1.02 | locus YLR370C, strain arc18, stronger effect = lower value 1 | locus YLR371W, strain rom2, stronger effect = lower value 1.01 | locus YLR384C, strain iki3, stronger effect = lower value 1 | locus YLR418C, strain cdc73, stronger effect = lower value 1.04 | locus YML016C, strain PPZ1, stronger effect = lower value 1.02 | locus YML032C, strain rad52, stronger effect = lower value 1 | locus YML120C, strain ndi1, stronger effect = lower value 1.01 | locus YML124C, strain tub3, stronger effect = lower value 1 | locus YMR058W, strain fet3, stronger effect = lower value 1.01 | locus YMR078C, strain ctf18, stronger effect = lower value 1.01 | locus YMR125W, strain sto1, stronger effect = lower value 0.997 | locus YMR129W, stronger effect = lower value 1.01 | locus YMR205C, strain PFK2, stronger effect = lower value 0.981 | locus YMR223W, strain ubp8, stronger effect = lower value 1.01 | locus YMR231W, strain pep5, stronger effect = lower value 1 | locus YMR307W, strain GAS1, stronger effect = lower value 1.02 | locus YNL067W, strain RPL9B, stronger effect = lower value 1.04 | locus YNL071W, strain lat1, stronger effect = lower value 1.01 | locus YNL153C, strain GIM3, stronger effect = lower value 1.04 | locus YNL183C, strain NPR1, stronger effect = lower value 0.972 | locus YNL209W, strain ssb2, stronger effect = lower value 1.01 | locus YNL233W, strain BNI4, stronger effect = lower value 1.06 | locus YNL248C, strain rpa49, stronger effect = lower value 1.02 | locus YNL250W, strain rad50, stronger effect = lower value 1.03 | locus YNL271C, strain bni1, stronger effect = lower value 1.01 | locus YNL298W, strain CLA4, stronger effect = lower value 1.02 | locus YNL307C, strain MCK1, stronger effect = lower value 1.01 | locus YNL322C, strain KRE1 (second series), stronger effect = lower value 1.01 | locus YNR049C, strain mso1, stronger effect = lower value 1.01 | locus YNR052C, strain pop2, stronger effect = lower value 1.03 | locus YOL012C, strain htz1 1.84 | locus YOL147C, strain pex11, stronger effect = lower value 1.01 | locus YOR001W, strain rrp6, stronger effect = lower value 1.02 | locus YOR061W, strain CKA2, stronger effect = lower value 1.01 | locus YOR069W, strain VPS5, stronger effect = lower value 1.01 | locus YOR070C, strain gyp1, stronger effect = lower value 1.02 | locus YOR080W, strain dia2, stronger effect = lower value 1 | locus YOR083W, strain WHI5, stronger effect = lower value 0.996 | locus YOR106W, strain vam3, stronger effect = lower value 1.01 | locus YOR136W, strain idh2, stronger effect = lower value 1.01 | locus YOR144C, strain elg1, stronger effect = lower value 0.994 | locus YOR184W, strain ser1, stronger effect = lower value 0.976 | locus YOR231W, strain MKK1, stronger effect = lower value 1.07 | locus YOR265W, strain rbl2, stronger effect = lower value 1.02 | locus YOR270C, strain vph1, stronger effect = lower value 1.15 | locus YOR290C, strain snf2, stronger effect = lower value 1.02 | locus YOR316C, strain cot1, stronger effect = lower value 1.01 | locus YPL051W, strain arl3, stronger effect = lower value 0.976 | locus YPL055C, strain LGE1, stronger effect = lower value 1 | locus YPL078C, strain atp4, stronger effect = lower value 1.01 | locus YPL106C, strain sse1, stronger effect = lower value 1.01 | locus YPL240C, strain hsp82, stronger effect = lower value 1.01 | locus YPL241C, strain CIN2, stronger effect = lower value 0.993 | locus YPL256C, strain CLN2, stronger effect = lower value 1.03 | locus YPR119W, strain clb2, stronger effect = lower value 1 | locus YPR141C, strain kar3, stronger effect = lower value 1.02 | locus YPR163C, strain tif3, stronger effect = lower value 1 | locus YPR167C, strain met16, stronger effect = lower value 1.01 | strain wtn01, stronger effect = lower value 0.986
